The structures appear in SMILES notation. Where “and” joins values, the source holds several entries; their conditions need not be identical. Equal values may be shown once. Records with an inconclusive call do not appear. Calls of active or inactive are those of the source.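 Rule for the calls, unless noted: active = thallium flux through the channel raised or lowered by more than 3 SD from vehicle-only wells, actives on both sides; inactive = the rest.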

The nature of assay [1]: modulation of C. elegans fzo-1 (AID 1259413; call rule not given here;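 note: fzo-1 mutant C. elegans worms in liquid wells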). The conditions noted are these: C. elegans fzo-1 modulator screen, mean read-out; hits give high values.
Assay [2] concerns F380Y. Nature of the assay: BK channel mutant inhibitors and activators – cell-based, U2OS BacMam, thallium flux, beta subunits, selectivity assay, profiling panel (AID 1259406).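 Note: initial slope of Thallos dye fluorescence rise after thallium is added; log ratio against the mean of 0.3% DMSO vehicle wells on the same plate.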 The conditions noted are these: U2OS BacMam BK variants, at 30 µM.
Assay [3] deals with F380Y/beta1. The assay is described as above. The conditions noted are these: U2OS BacMam BK variants, at 30 µM.
In assay [4] the test system is F380Y/beta2Delta. The assay is described as above. Conditions: U2OS BacMam BK variants, at 30 µM.
For assay [5], the system named is R275C. The description is as above. The conditions noted are these: U2OS BacMam BK variants, at 30 µM.
Assay [6] deals with R275C/beta1. Described as above. Conditions: U2OS BacMam BK variants, at 30 µM.
Assay [7] concerns R275C/beta2Delta. Described as above. Conditions: U2OS BacMam BK variants, at 30 µM.
For assay [8], the system named is R275C/Slo1WT/beta2. The description is as above. The conditions noted are these: U2OS BacMam BK variants, at 30 µM.
The nature of assay [9]: compounds altering circadian rhythm period length – cell-based, LOPAC library, luminescence reporter (AID 2774; call rule not given here;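 note: values are relative to mean of DMSO wells on each plate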). The conditions noted are these: circadian reporter cells, at 7 µM, actives lie on both sides.
A short description of assay [10]: compounds altering viability of human ES cells (AID 493140; call rule not given here;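 note: cells exposed to compounds for four days before counting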). Conditions: human embryonic stem cell survival screen; hits give high values.
For assay [11], the system named is Hepatitis C virus NS3 helicase. In words: blockers of NS3h binding to ssDNA – biochemical, fluorescence polarization, LOPAC1280 library, primary screen (AID 687035; in the data active = inhibition above about 37%). Conditions: Purified HCV NS3 helicase, Cy5-dT15 ssDNA binding fluorescence polarization; hits give high values; concentration not given here. A general note: Polarisation of emitted light reports the rotation of a fluorescent probe.

A short description of assay [12]: compounds altering Cy5-DNA-NS3h complex signal – biochemical, LOPAC1280, artefact control for HCV NS3 helicase inhibitor project (AID 687037; call rule not given here). The conditions noted are these: Cy5-DNA-NS3h complex fluorescence interference counterscreen.
Assay [13] relates to Aerobactin synthetase IucA (Klebsiella pneumoniae, hypervirulent). In words: biochemical IucA inhibition screen of LOPAC library by absorbance (AID 1346212; call rule not given here;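 note: 100% = no compound wells and 0% = no enzyme wells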). Conditions: IucA enzyme assay, absorbance (OD) readout; hits give low values;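 tested at 8 µM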.
The nature of assay [14]: blockers of cellular phospholipid synthesis – cell-based, LOPAC library, screen 4, primary screen (AID 1347384; call rule not given here). The conditions noted are these: animal cells, phospholipid biosynthesis inhibition screen; at 10 µM.
The target in assay [15] is ATP-dependent translocase ABCB1 (Homo sapiens) (UniProt P08183). In words: P-glycoprotein substrate transport blockade – cell-based (AID 377; in the data active = fluorescence slope change above about 50%). The conditions noted are these: MDR1-expressing cells, fluorescent substrate accumulation slope; hits give high values; concentration not given here.
Chain of ATP-dependent translocase ABCB1 (Homo sapiens) (P08183 whole entry, looked up): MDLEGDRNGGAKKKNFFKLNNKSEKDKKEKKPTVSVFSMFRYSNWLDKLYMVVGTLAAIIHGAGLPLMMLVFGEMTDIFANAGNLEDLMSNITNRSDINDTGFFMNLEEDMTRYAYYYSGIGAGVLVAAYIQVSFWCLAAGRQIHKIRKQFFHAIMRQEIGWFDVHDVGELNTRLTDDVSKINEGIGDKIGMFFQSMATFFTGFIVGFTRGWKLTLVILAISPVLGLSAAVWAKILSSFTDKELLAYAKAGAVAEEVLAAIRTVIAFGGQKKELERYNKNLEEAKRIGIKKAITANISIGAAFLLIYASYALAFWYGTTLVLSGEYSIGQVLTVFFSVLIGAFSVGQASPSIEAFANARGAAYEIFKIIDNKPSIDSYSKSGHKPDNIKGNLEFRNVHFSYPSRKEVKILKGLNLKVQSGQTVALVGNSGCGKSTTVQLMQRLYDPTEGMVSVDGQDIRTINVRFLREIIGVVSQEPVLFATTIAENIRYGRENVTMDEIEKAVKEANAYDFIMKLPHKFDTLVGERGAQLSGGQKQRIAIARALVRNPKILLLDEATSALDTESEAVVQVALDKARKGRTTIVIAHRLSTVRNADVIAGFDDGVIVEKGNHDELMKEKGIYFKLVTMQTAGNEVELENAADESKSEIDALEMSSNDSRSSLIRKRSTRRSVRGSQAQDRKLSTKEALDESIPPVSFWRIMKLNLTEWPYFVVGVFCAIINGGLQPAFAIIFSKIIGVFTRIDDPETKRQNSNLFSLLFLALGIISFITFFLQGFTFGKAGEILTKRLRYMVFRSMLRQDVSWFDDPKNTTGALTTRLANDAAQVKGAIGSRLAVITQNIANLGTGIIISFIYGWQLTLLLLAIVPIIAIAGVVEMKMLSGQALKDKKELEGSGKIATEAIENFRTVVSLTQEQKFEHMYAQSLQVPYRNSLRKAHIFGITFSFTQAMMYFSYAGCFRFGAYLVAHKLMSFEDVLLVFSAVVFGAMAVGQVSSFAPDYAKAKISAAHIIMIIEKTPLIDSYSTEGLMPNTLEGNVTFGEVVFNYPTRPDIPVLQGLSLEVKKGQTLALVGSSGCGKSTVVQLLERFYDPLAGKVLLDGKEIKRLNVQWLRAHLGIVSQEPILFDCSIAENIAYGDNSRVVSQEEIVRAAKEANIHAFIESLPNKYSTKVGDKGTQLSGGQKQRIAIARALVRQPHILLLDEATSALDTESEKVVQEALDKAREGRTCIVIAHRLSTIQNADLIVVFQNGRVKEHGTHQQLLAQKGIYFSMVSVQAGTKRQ

Take `c1ccc2c(c1)Nc1ccccc1S2`: the mean signal in assay [1] was 265 (inactive). In addition, the log fold change Tl+ flux was -0.0351 (inactive) in [2]; 0.0323 (inactive) in assay [3]; 0.033 (inactive) in assay [4]; -0.041 (inactive) in assay [5]; 0.0203 (inactive) in assay [6]; -0.0792 (inactive) in assay [7]. The log fold change Tl+ flux in [8] is 0.00584 (inactive).
Usually inhibition stands for the change of the read-out against control, counted positive when it falls. By remaining activity is commonly meant the signal under treatment as a percentage of the control signal. Take `CC(C)c1cccc(C(C)C)c1O`: the period change in assay [9] is 0.005 h (inactive). In [10], the survival is 5.17 (inactive). Further, in assay [11], the inhibition was -1% (inactive). Moreover, the fluorescence ratio (interference) in [12] is 1 (inactive). In addition, the mean signal in [1] was 226 (inactive). The remaining activity in assay [13] was 108% (inactive). Moreover, the outcome in assay [14] was inactive. Further, the log fold change Tl+ flux in assay [2] is -0.0182 (inactive); in assay [3] it was -0.0717 (inactive); in assay [4], -0.0275 (inactive); in [5], -0.0316 (inactive); in assay [6], -0.0537 (inactive); in [7], -0.0157 (inactive). Also, the log fold change Tl+ flux in assay [8] is -0.0465 (inactive).
In the case of `C#CCN(C)[C@H](C)Cc1ccccc1`, the fluorescence slope change in assay [15] was -18.7% (inactive). In addition, in assay [10], the survival is 12.8 (inactive). For the same molecule, the mean signal in assay [1] was 258 (inactive). Moreover, the log fold change Tl+ flux was 0.00891 (inactive) in assay [2]; 0.0474 (inactive) in assay [3]; -0.0258 (inactive) in assay [4]; -0.00358 (inactive) in [5]; 0.0188 (inactive) in assay [6]; -0.0448 (inactive) in [7]. In addition, the log fold change Tl+ flux in assay [8] is -0.00101 (inactive).
As to `COc1cccc([C@@]2(O)CCCC[C@@H]2CN(C)C)c1`, the mean signal in [1] is 274 (inactive). Moreover, the log fold change Tl+ flux in assay [2] was -0.0178 (inactive); in assay [3], -0.0211 (inactive); in assay [4], -0.0331 (inactive); in assay [5] it was -0.0685 (inactive); in assay [6] it was -0.0302 (inactive); in assay [7] it was 0.00141 (inactive). Also, the log fold change Tl+ flux in [8] is 0.0567 (inactive).
In the case of `CCN(CC)CCOC(=O)C(O)(c1ccccc1)c1ccccc1`, the mean signal in [1] was 281 (inactive). Also, the log fold change Tl+ flux is 0.0198 (inactive) in [2]; -0.00425 (inactive) in [3]; 0.0439 (inactive) in assay [4]; -0.0214 (inactive) in assay [5]; -0.0156 (inactive) in assay [6]; 0.0436 (inactive) in assay [7]. Also, the log fold change Tl+ flux in assay [8] was -0.00361 (inactive).
In the case of `CC[C@]1(O)CC[C@H]2[C@@H]3CCC4=CCCC[C@@H]4[C@H]3CC[C@@]21C`, the log fold change Tl+ flux was 0.0652 (inactive) in assay [2]; -0.128 (active) in assay [3]; -0.0162 (inactive) in assay [4]; 0.0162 (inactive) in [5]; 0.231 (active) in assay [6]; 0.196 (active) in assay [7]. For the same molecule, in assay [8], the log fold change Tl+ flux is 0.0508 (inactive).
`O=C(O)C(Cl)Cl`: the mean signal in assay [1] was 259 (inactive). Moreover, the log fold change Tl+ flux in assay [2] was -0.0365 (inactive); in assay [3] it was -0.0051 (inactive); in [4] it was -0.00825 (inactive); in [5], -0.098 (inactive); in [6] it was 0.0188 (inactive); in assay [7], -0.00393 (inactive). In addition, the log fold change Tl+ flux in assay [8] was -0.0385 (inactive).
`CCOC(=O)c1cncn1C(C)c1ccccc1` (centres undefined): the survival in [10] is 6.08 (inactive). The log fold change Tl+ flux in assay [2] is -0.00492 (inactive); in [3], 0.00176 (inactive); in assay [4], 0.0219 (inactive); in assay [5], -0.00746 (inactive); in assay [6], 0.0125 (inactive); in assay [7], 0.0301 (inactive). In addition, the log fold change Tl+ flux in assay [8] was -0.0322 (inactive).
Take `NN=C(N)N`: the period change in assay [9] was -0.015 hour (inactive) and -0.1 hour (inactive). Moreover, the inhibition in [11] was -1% (inactive) and -5% (inactive). The fluorescence ratio (interference) in assay [12] was 1 (inactive) and 0.9 (inactive). In assay [13], the remaining activity was 111% (inactive) and 119% (inactive). Moreover, the call in [14] was inactive.
Consider `CN1C(=O)CN=C(c2ccccc2)c2cc([N+](=O)[O-])ccc21`, for which the mean signal in assay [1] is 228 (inactive). The log fold change Tl+ flux is 0.0275 (inactive) in assay [2]; -0.0526 (inactive) in assay [3]; 0.0676 (inactive) in [4]; -0.00261 (inactive) in [5]; -0.0104 (inactive) in assay [6]; 0.0315 (inactive) in assay [7]. The log fold change Tl+ flux in [8] is 0.0318 (inactive).

These data come from PubChem BioAssay.
